Experimental data reported in PubChem BioAssay (NCI).
Compounds without any hit were thinned out: in the full panel of roughly 83,000, 20% have a hit.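 Each cell line was grown in a 96-well plate and treated with one concentration of compound for 48 hours. Values below 10 were considered active.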 The source made the active and inactive calls.

Columns and labels:
Experiment in all cases: NCI-60 one-dose screen, 48 h (100 = growth as untreated, 0 = no growth, -100 = all killed)
Conditions in all cases: 10 µM unless noted
[1] = test system: SR leukemia
[2] = test system: RPMI-8226 leukemia
[3] = test system: OVCAR-8 ovarian
[4] = test system: OVCAR-5 ovarian
[5] = test system: OVCAR-4 ovarian
[6] = test system: SK-OV-3 ovarian
[7] = test system: IGROV1 ovarian
[8] = test system: OVCAR-3 ovarian
[9] = test system: HS 578T breast
[10] = test system: NCI/ADR-RES ovarian
[11] = test system: T-47D breast
[12] = test system: BT-549 breast
[13] = test system: MDA-MB-435 melanoma
[14] = test system: SW-620 colon
[15] = test system: MCF7 breast
[16] = test system: HCT-116 colon
[17] = test system: HCC-2998 colon
[18] = test system: KM12 colon

Measured: growth

CC(C)C1C2=C(NCCN1C(=O)Cc1ccccc1)C(C)(C)N(Cc1ccccc1)C2=O (centres undefined)
inactive: [1] 106% | [2] 102% | [3] 100% | [4] 102% | [5] 104% | [6] 93.5% | [7] 98.8% | [8] 102% | [9] 103% | [10] 99% | [11] 91.8% | [12] 99.7% | [13] 99.2% | [14] 92.5% | [15] 95.3% | [16] 91.7% | [17] 101% | [18] 107%

Nc1nc(N)nc(NCc2ccccc2)n1
inactive: [1] 89% | [2] 107% | [3] 117% | [4] 103% | [5] 128% | [6] 115% | [7] 109% | [8] 105% | [9] 120% | [10] 100% | [11] 98.2% | [12] 106% | [13] 112% | [14] 112% | [15] 95.8% | [16] 106% | [17] 94.7% | [18] 104%

CC(C)Cc1ccc(C(C)C(=O)NCc2ccc(Cn3c(=O)sn(-c4ccc(Cl)cc4)c3=O)cc2)cc1 (centres undefined)
inactive: [1] 72.2% | [2] 83.9% | [3] 79.5% | [4] 89.3% | [5] 47.4% | [6] 92% | [7] 92.2% | [8] 91.5% | [9] 71.8% | [10] 90.3% | [11] 54.9% | [12] 95.1% | [13] 84.8% | [14] 59.8% | [15] 66.9% | [16] 75.6% | [17] 96.2% | [18] 69.8%

COc1ccc(CC(C)=C(c2ccc(OCCN(C)C)cc2)c2ccc(OCCN(C)C)cc2)cc1
active: [1] -13.2%
inactive: [2] 56.2% | [3] 86% | [4] 86.8% | [5] 90.1% | [6] 85.7% | [7] 74.6% | [8] 83.8% | [9] 74.6% | [10] 86.4% | [11] 84.5% | [12] 78.3% | [13] 61.9% | [14] 48.1% | [15] 69.7% | [16] 22% | [17] 89% | [18] 75.5%

C[C@H]1[C@H](C)CC[C@]2(CO)CC[C@]3(C)C(=CC[C@@H]4[C@@]5(C)Cc6c([nH]c7ccccc67)C(C)(C)[C@@H]5CC[C@]43C)[C@H]12
inactive: [1] 75.8% | [2] 83.7% | [3] 77% | [4] 116% | [5] 89.8% | [6] 96.9% | [7] 88.8% | [8] 87.4% | [9] 74.6% | [10] 90.6% | [11] 68.3% | [12] 85.2% | [13] 90.3% | [14] 96.2% | [15] 74.1% | [16] 61.5% | [17] 86% | [18] 73.8%

COc1cc(-c2cc(=O)oc3cc(O)ccc23)cc(OC)c1OC
inactive: [1] 97.6% | [2] 41.8% | [3] 84.9% | [4] 103% | [5] 73% | [6] 135% | [7] 94% | [8] 88.4% | [9] 88.5% | [10] 88.3% | [11] 83.5% | [12] 97.4% | [13] 100% | [14] 96% | [15] 94% | [16] 86.5% | [17] 100% | [18] 85.7%

C#CC(=O)Nc1cccc(Nc2nc3c(c(NCc4ccccc4)n2)CCCC3)c1
active: [1] -27% | [2] -23.7% | [3] -89.6% | [4] -45% | [5] -95.3% | [6] -98.5% | [7] -42.6% | [8] -82.9% | [9] -5.41% | [10] 5.07% | [11] -38.7% | [12] -70% | [13] -70.6% | [14] -46.7% | [15] -39.7% | [16] -78.8% | [17] -89.3% | [18] -53.4%

Cn1c(COC(=O)NCCc2ccccn2)nc2c(N3CCOCC3)nc(Cl)nc21
active: [1] 3.5% | [2] -22.7% | [3] 4.96% | [4] -65% | [5] -59.3% | [7] -92.3% | [8] -88% | [9] -25% | [11] -2.17% | [12] 2.36% | [13] -83.3% | [14] -86.2% | [15] -43.5% | [16] -69.8%
inactive: [6] 90.3% | [10] 18.9% | [17] 37.5% | [18] 44.3%
